# Results as given in PubChem BioAssay (NCI).
# This is part of a sample that, as a whole, favours compounds with a hit. Of some 79,000 tested, about 15% had one in any assay. Unmarked numbers belong to inactive results. Active and inactive are the calls of the source. No stated cut-off is given here; in the data, active means growth inhibition above about 70%; inactive means the rest.
# Assays:
# [1] = NCI Yeast Anticancer Drug Screen. Data for the rad50 strain (AID 155);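 further: 0% = growth of vehicle-only cultures of the same strain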; settings: S. cerevisiae rad50 strain growth inhibition; at 50.0 µM; hits give high values
# Method in brief: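 Vehicle-treated cultures provide the reference for the growth inhibition reported for compound-exposed, repair-deficient yeast.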
# [2] = NCI Yeast Anticancer Drug Screen. Data for the mec2-1 strain (AID 157); settings: S. cerevisiae mec2-1 strain, at 50.0 µM, hits give high values
# Method in brief: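 Mutant yeast (mec2-1) grown with compound; growth inhibition relative to vehicle control reported.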
# [3] = NCI Yeast Anticancer Drug Screen. Data for the sgs1 mgt1 strain (AID 161);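 further: 0% = growth of cultures given vehicle only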; settings: S. cerevisiae sgs1 mgt1 strain, at 50.0 µM, hits give high values
# Method in brief: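 Percent growth inhibition was derived by comparing compound-exposed mutant yeast with vehicle-exposed cultures. The strain carries alterations in DNA damage repair.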
# [4] = NCI Yeast Anticancer Drug Screen. Data for the cln2 rad14 strain (AID 165);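 further: 0% = growth equal to vehicle treated cultures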; settings: S. cerevisiae cln2 rad14 strain, at 50.0 µM, hits give high values
# Method in brief: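 Readout is yeast growth inhibition versus vehicle-treated controls, using a strain with cln2 and rad14 alterations exposed to compound.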
# [5] = NCI Yeast Anticancer Drug Screen. Data for the bub3 strain (AID 167); settings: S. cerevisiae bub3 mutant strain, at 50.0 µM, hits give high values
# Method in brief: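 Mutant yeast screening strain plus compound; vehicle-treated cultures serve as the 0% inhibition reference.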
# [6] = NCI Yeast Anticancer Drug Screen. Data for the mlh1 rad18 strain (AID 175); settings: S. cerevisiae mlh1 rad18 strain growth inhibition; at 50.0 µM; hits give high values
# Method in brief: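 Genetically defined yeast (DNA repair-deficient) exposed to compounds; growth inhibition determined relative to vehicle.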
SMILES,growth inhibition [1],growth inhibition [2],growth inhibition [3],growth inhibition [4],growth inhibition [5],growth inhibition [6]
NCC(O)c1cc(I)c(Oc2ccc(O)cc2)c(I)c1 (configuration not stated),7.65%,-19.8%,-22.6%,12.3%,-1.35%,-11.5%
O=NNc1ccc(Oc2ccccc2)cn1,15.4%,-13.5%,-7.9%,-9%,-19.8%,-1.85%
CC(=O)N1Cc2ncnc(N)c2C1,-12.3%,-8.9%,-20.7%,-10.6%,-2.35%,-10.4%
CC(=O)NS(=O)(=O)c1ccc(N=C=S)cc1,-7.25%,1.85%,-12.8%,-19.4%,-2.9%,-1.05%
CO/C(N)=C(\C#N)N=Cc1ccco1,-21.4%,-22.4%,-4.65%,11.8%,-4.55%,9.3%
O=C(O)C1CCOCC1,9.9%,0.7%,2.35%,4%,15.2%,-0.4%
Cc1cccc(C)c1NC(=S)N(CCC#N)C1CC(C)CC(C)(C)C1 (configuration not stated),3.45%,4.35%,19.6%,-2.8%,19.9%,-20%
CCSCN1CCN(CSCC)CC1,1.35%,1.15%,3.5%,27.5%,-11.9%,-5.05%
COc1ccc(C(O)C(=O)c2nc3ccc([N+](=O)[O-])cc3[nH]c2=O)cc1 (configuration not stated),-16.5%,-49.5%,-29.5%,-22.1%,-36.5%,-5.2%
COc1ccc(C(=O)/C=C/c2c[nH]c3ccccc23)c(O)c1,15.8%,9.85%,26.3%,-43.2%,9.9%,22.4%
O=C1c2cccnc2-c2ncccc21,16.3%,0.55%,-1.35%,9.8%,5.4%,24.1%
CCCCOC(=O)c1c2nc3c(C(=O)OCCCC)ccc(C)c3oc-2c(C)c(=O)c1NC(C)=O,19.4%,5.1%,6.95%,4.9%,-5.3%,5.2%
Cc1c(C(=O)OCCCl)c(=O)n(-c2ccccc2)n1C,-43.4%,-56.2%,4.7%,19.6%,-33.5%,-0.55%
CCOC(=O)/C(C)=C(/O)C(=O)OCC,-45.2%,-56.3%,-22%,-7.05%,-40.2%,-27.9%
O=C(Nc1cc(Cl)c(Cl)cc1Cl)Nc1cc(Cl)ccc1Oc1ccc(Cl)cc1S(=O)(=O)O,98% (active),99.3% (active),99.2% (active),98.5% (active),98.8% (active),98.7% (active)
O=C(/C=C/NC(=O)OCc1ccccc1)OCc1ccccc1,9.35%,-5.5%,-0.9%,17.1%,3.55%,0.95%
C=CCCC(C)N(C(=O)OC(C)(C)C)S(=O)(=O)c1ccc(C)cc1 (configuration not stated),16.6%,-13.2%,4.85%,-9.3%,-4%,0.45%
CCOc1ccccc1NCN1C(=O)c2ccccc2C1=O,-38.9%,-35.1%,-12.2%,-8.65%,-18.3%,-20.1%
CC(C)(C)OC(=O)C1C(=O)CC(c2ccccc2)C1c1ccccc1 (configuration not stated),-3.05%,-3%,1.25%,-7.8%,-5.7%,-1.9%
COc1cc2c(oc(=O)c3cc4cc([Si](C)(C)C)oc4c(OC)c32)c2cccc(O)c12,-0.5%,-27.4%,-26.6%,-23.2%,6.9%,-8.25%

SMILES,growth inhibition [1],growth inhibition [2],growth inhibition [3],growth inhibition [4],growth inhibition [5],growth inhibition [6]
COC(OC)C1OC(C)(C)OC1C(OS(=O)(=O)c1ccc(C)cc1)C1COC(C)(C)O1 (configuration not stated),-14.7%,-7.8%,6.45%,1.95%,1.6%,12.7%
O=C(NC(=O)c1c(F)cccc1F)Nc1ccc(C(O)(C(F)(F)F)C(F)(F)F)cc1,-33.2%,14.5%,10.2%,24.1%,6%,3.55%
NS(=O)(=O)c1ccc(NC(=O)Nc2cccc(Cl)c2)cc1,1.35%,12.6%,15.5%,-4.9%,46.4%,-11.3%
Brc1ccc(Nc2ccc(Br)cc2Br)c(Br)c1,28.2%,23.1%,16.6%,11.6%,3.8%,10.2%
O=C(Cl)CNS(=O)(=O)c1ccccc1,5.45%,5.1%,1%,15.8%,6.4%,1.45%
CN(C)CC(=O)N1CCc2c([nH]c3ccccc23)C1c1cccnc1 (configuration not stated),-44.9%,-10.2%,3.6%,-3.1%,-15.3%,-16.9%
COc1cc(C2c3cc4c(cc3C(OC(=O)C[n+]3ccccc3)C3COC(=O)C23)OCO4)cc(OC)c1OC (configuration not stated),28.7%,-9.15%,1.7%,-4.75%,18.8%,16.5%
Cc1cn(C2CCCCC2O)c(=O)[nH]c1=O (configuration not stated),-15.8%,-14%,-2.85%,12.6%,-15.1%,-16.9%
C=CCOc1c(C)cc(C)cc1C,5.3%,-17.4%,-5.95%,-16.3%,-14.8%,-6.85%
COC(=O)c1c2c(cc3c1CC1(Cc4cc5c(cc4C1=O)CCC5)C3)CCC2 (configuration not stated),-23.4%,-37%,-2.4%,0.45%,10.8%,3.3%
Cc1c(Cl)cc(Cl)c(N)c1Cl,-4.4%,-13.7%,-18%,-5.3%,-16.1%,-15.2%
COc1ccc(OC)c(NC(=O)Nc2ccc(I)cc2)c1,46.8%,42%,33.9%,15.1%,52.9%,56%
C=CCOC(=O)CCC(=O)OCC=C,3.45%,6.2%,-4.65%,-15.4%,5.8%,-4.35%
CC(C)SC1SCC2C(=O)N(C)C3(CC3C)C(=O)OCC(NC(=O)c3nc4ccccc4cc3O)C(=O)NC(C)C(=O)N(C)C1C(=O)N(C)C1(CC1C)C(=O)OCC(NC(=O)c1nc3ccccc3cc1O)C(=O)NC(C)C(=O)N2C (configuration not stated),70.4% (active),68%,78% (active),73.8% (active),78.8% (active),81.2% (active)
Cc1ccc(NC(=O)c2cc3ccccc3c(N=Nc3ccccc3O)c2O)c(C)c1,-11.9%,5.4%,9%,9.85%,12.6%,10.7%
CCOC(=O)C(N)Cc1cc(I)c(O)c(I)c1 (configuration not stated),-20.1%,-31.1%,-14.4%,7.8%,-23.2%,-25.1%
Cc1ccc2nc(C)cc(N=[N+]=[N-])c2c1,-35.6%,-21.8%,-17.1%,-58.9%,–,-11.5%
Cc1ccc(S(=O)(=O)Nn2c(-c3ccccc3)c(C#N)c(-c3ccc([N+](=O)[O-])cc3)c(C#N)c2=O)cc1,-0.65%,16.2%,8.6%,11.6%,–,37%
CCCc1nc(N)nc(C(=O)Nc2cccc(C(F)(F)F)c2)c1CC,-15.2%,-19.4%,5.1%,4.05%,2.15%,-8.25%
C=C1CC(C)(Cn2cnc3c(N)ncnc32)OC1=O (configuration not stated),9%,10.6%,9.05%,20.1%,–,21.1%
